# High-throughput results as filed in PubChem BioAssay.
# SMN2 splice up = increases expression of the SMN2 splice variant | HEK293 SMN2-luciferase splicing reporter, luminescence, 30-36 h | Potency, µM (top dose mostly 46.1 µM), inactives show top-dose activity change, positive = activation, hits mostly activators | actives 2.8% (n = 210,000); further: % of control where 0% means no effect; nearly all actives have a fitted effect of over 55% in size
#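 qHTS luciferase splicing reporter: luminescence rises when SMN2 exon 7 is included in transfected HEK293 cells. Compound exposure lasted 30-36 h at 37C, with 4.5 mM final sodium butyrate as control, followed by a ONE-Glo read.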
# ELG1 repair inh = inhibitors of ELG1-dependent DNA repair in HEK293T cells; HEK293T ELG1-luciferase reporter, luminescence, 16 h; DNA damage induced by 5-fluorouridine; Potency, µM (titrated, usually from 46.1 µM), without a hit: at the top dose activity change, negative = inhibition, actives largely listed as inhibitors; actives 2.3% (n = 330,000); AID 504467; further: on the % scale 0 is the no-effect control and ±100 the full control effect; nearly all actives have a fitted effect of over 55% in size
#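 In this reporter screen, reduction of luminescence relative to DMSO vehicle indicated activity. Compounds and 5-fluorouridine were added together to 2,000 cells per well, incubated for 16 hr at 37 °C, then developed with ONE-Glo.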
# Rab9 prom act = Rab9 promoter activation | Huh7 Rab9 promoter-luciferase reporter, luminescence, 24 h | Potency, µM (titrated, usually from 9.22 µM), for the others: at the top dose activation, negative = inhibition, hits mostly activators | actives 2.8% (n = 320,000); further: % of control where 0% means no effect; nearly all actives have a fitted effect of over 60% in size
#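 Steps: seed 1500 Huh7 Rab9-luc cells per well, rest 2 h at 37 °C; add compound in DMSO; incubate 24 h; add luciferase reagent, 10 min ambient; read luminescence.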
# FLuc counter = inhibits or activates purified firefly luciferase, miR-21 counter-screen; P08659; purified FLuc, Km substrates, luminescence inhibition; Potency, µM (titrated, usually from 57.5 µM), without a hit: at the highest dose activity change, negative = inhibition, actives largely listed as inhibitors; actives 6.9% (n = 360,000);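 further: plate controls were vehicle for no effect and reference inhibitor for full effect; nearly all actives have a fitted effect of over 55% in size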
# Target sequence (P08659 whole entry, looked up): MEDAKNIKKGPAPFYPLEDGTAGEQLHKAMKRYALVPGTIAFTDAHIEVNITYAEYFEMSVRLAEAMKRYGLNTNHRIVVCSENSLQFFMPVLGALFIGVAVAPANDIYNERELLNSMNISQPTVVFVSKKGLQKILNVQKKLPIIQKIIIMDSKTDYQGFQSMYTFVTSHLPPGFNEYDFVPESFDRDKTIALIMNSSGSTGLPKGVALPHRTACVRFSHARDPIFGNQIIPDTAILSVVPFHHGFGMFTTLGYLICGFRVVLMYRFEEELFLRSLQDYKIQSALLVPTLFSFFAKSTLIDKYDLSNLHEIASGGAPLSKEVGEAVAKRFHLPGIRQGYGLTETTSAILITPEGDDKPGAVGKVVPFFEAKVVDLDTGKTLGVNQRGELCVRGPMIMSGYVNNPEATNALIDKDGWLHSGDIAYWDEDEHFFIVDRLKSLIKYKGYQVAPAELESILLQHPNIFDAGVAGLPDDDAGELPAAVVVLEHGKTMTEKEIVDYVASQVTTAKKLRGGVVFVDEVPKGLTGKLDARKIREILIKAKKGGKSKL
#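 Purified P. pyralis luciferase, 10 nM final, with Km-level 10 uM D-luciferin and 10 uM ATP in 50 mM Tris acetate pH 7.5, 10 mM Mg acetate, 0.01% Tween-20, 0.05% BSA; 6-point qHTS titration about 60 µM downward; luminescence read.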
# ELG1 genotoxic = genotoxicity induction in ELG1-luciferase HEK293T cells | HEK293T ELG1-luciferase reporter, luminescence, 16 h | Potency, µM (titrated, usually from 46 µM), for inactives: at the highest dose activity change, positive = activation, hits mostly activators | actives 1.3% (n = 330,000); further: % of control where 0% means no effect; nearly all actives have a fitted effect of over 60% in size
#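 Quantitative HTS format in 1536-well plates. HEK293T ELG1-luciferase reporter cells receive test compound and are incubated 16 hr at 37 °C, 5% CO2; ONE-Glo added, 30 min room temperature, then luminescence read.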
# NPC1 promoter act = activates the NPC1 promoter; Huh7 NPC1 promoter luciferase reporter, 24 h; AID 485313; actives 2.4% (n = 320,000); Potency, µM (doses to about 9.22 µM), for inactives: at the highest dose activation, actives largely listed as activators; further: % of control where 0% means no effect; nearly all actives have a fitted effect of over 60% in size
#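 Huh7 cells stably carrying NPC1 promoter–luciferase, plated in Opti-MEM with 10% FBS for 2 h, were exposed to compound in DMSO for 24 h at 37 °C; luciferase reagent was added for 10 min and luminescence read.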
# Numbers without * were called inactive; ? = inconclusive; · = not tested or not shown. Compounds with a hit are over-represented: about 9.4% of the library has one in this group of screens. The call rests on the fitted dose curve; in most records, active means well fitted curve in the direction sought with a large enough effect; inconclusive means small, poorly fitted or top-dose-only effect, or another doubt; inactive means no such curve, though single readings can be large; an effect the other way counts as inactive or inconclusive. Potency means the concentration at half of the fitted maximal effect.
SMILES,SMN2 splice up,ELG1 repair inh,Rab9 prom act,FLuc counter,ELG1 genotoxic,NPC1 promoter act
O=C(Nc1ccc(C(=O)N2CCCCC2)cc1)C1=CSCCO1,·,?,?,12µM*,?,2.8µM*
CCCNC(=O)Nc1ccc2c(c1)nc(C)n2C,10%,?,?,?,?,13%
CCCn1cc(SCC(=O)Nc2cc(C)on2)c2ccccc21,·,-5%,-12%,-2%,0%,0%
Cc1ccccc1-c1nc2sc3c(c2c(=O)n1N)CCCC3,-60%,?,23%,6.7µM*,2.9µM*,18%
O=[N+]([O-])c1cccn2cc(-c3ccc(Br)cc3)nc12,·,?,2.8µM*,?,?,?
Cc1ccc(S(=O)(=O)NCc2ccc(C(=O)N3CCN(Cc4ccccc4)CC3)cc2)cc1,-70%,?,-11%,4%,-13%,-5%
CCN(C(=O)c1cc2c(=O)oc3ccccc3c2s1)c1ccc(C)c(C)c1,7%,·,·,-17%,·,·
O=C(NNc1cc(Br)c(O)c(Br)c1)c1ccccc1,-22%,19%,-4%,21µM*,-4%,4%
O=c1cc(-c2ccccc2F)oc2ccccc12,13µM*,?,2.2µM*,11µM*,?,?
COc1cc(OC)cc(C(=O)Nc2cc(-c3nc4ccccc4[nH]3)ccc2C)c1,0%,·,·,7.6µM*,·,·
Cc1nn(CC(=O)NCc2ccc(OC(C)C)cc2)c(=O)c2c(C)n(-c3ccc(Cl)cc3)nc12,·,·,·,-16%,·,·
O=C(N/N=C1/CC2CCC1C2)c1cc2ccccc2cc1O (configuration not stated),·,-12%,4%,15µM*,-3%,16%
CC(=O)Nc1cc(C)nn1-c1nc2ccccc2s1,126%,?,26%,?,?,-2%
O=C(Nc1nncs1)C1COc2ccccc2O1 (configuration not stated),?,?,3%,?,15%,19%
O=C(NNC(=O)c1nn(-c2ccc(F)cc2)ccc1=O)c1ccc(Cl)cc1,·,-26%,9%,?,-4%,3%
O=C(OCCN1C(=O)c2cccc3c(N4CCOCC4)ccc(c23)C1=O)c1ccccc1Cl,-80%,12µM*,-12%,-1%,-17%,-15%
O=c1c2ccccc2cnn1-c1ccc2ccccc2c1,5µM*,?,1.8µM*,1.2µM*,?,1.4µM*
CC(C)CCSc1nc(N2CCOCC2)c2c(c1C#N)CC(C)(C)OC2,·,12µM*,4%,0%,0%,-1%
Cc1ccccc1OCc1nnc2c3cnn(C)c3ncn12,19%,?,4µM*,21µM*,?,3.2µM*
Cc1ccc(-c2noc(CCC(=O)Nc3ccc4c(c3)OCO4)n2)cc1,1%,9%,-1%,3%,2%,-4%
Nc1ccc(C(=O)N/N=C/c2cn(Cc3cccc(F)c3)c3ccccc23)cc1,·,-26%,1%,24µM*,1%,0%
COc1cccc(N2CCN(C(=O)Cn3nc(C)n4c(cc5c(OC)cccc54)c3=O)CC2)c1,-7%,·,·,-4%,·,·
CC(C)C(NC(=O)c1ccc2c(c1)OCCO2)c1nc2ccccc2[nH]1 (configuration not stated),·,?,-7%,-1%,?,-9%
COCOc1cc(OC)ccc1C(=O)/C=C/c1cccc(C(F)(F)F)c1,-4%,·,·,·,·,·
COc1ccc(C(O)c2nc3ccccc3n2C(C)C)cc1 (configuration not stated),·,-27%,-5%,-1%,-4%,-9%
CCOC(=O)N1N=C(c2ccccc2)CC1(O)C(F)(F)F (configuration not stated),?,?,2.2µM*,13µM*,?,3.5µM*
CCOC(=O)c1cnc2ccc(OC)cc2c1Nc1ccc(OCc2ccccc2Cl)cc1,-34%,·,·,-8%,·,·
CCc1ccccc1N(C)S(=O)(=O)c1ccc2c(c1)C(C)(C)C(=O)N2C,·,·,·,2%,·,·
COc1ccc(OC)c(NC(=O)Cn2c(=O)c3cccn3c3ccccc32)c1,·,·,·,-2%,·,·
C=CC[C@@H](CC(=O)OC(C)(C)C)C(=O)OC[C@H]1CCCN1C(=O)[C@@H](CC=C)CC(=O)N[C@H](CO)Cc1ccccc1,·,16µM*,·,·,-6%,·
